This note sets out measurements from PubChem BioAssay (Tox21).

Records with an inconclusive call do not appear. A call without a number means that no potency is given here. A number with no mark means an inactive call. Activity calls are given as the source filed them. Calls follow the shape of the dose curve; as a rule, active = well fitted activation curve with a large enough effect in the signal ratio in the repeat runs (not every such curve was filed as active); inconclusive = weak or mixed curves, or effect the other way; inactive = flat fitted curve, though single readings scatter; the % refers to the signal ratio.
Potency is read from the fitted curve at half-maximal effect.

Estrogen receptor beta (Homo sapiens), sequence (Q92731 whole entry, looked up): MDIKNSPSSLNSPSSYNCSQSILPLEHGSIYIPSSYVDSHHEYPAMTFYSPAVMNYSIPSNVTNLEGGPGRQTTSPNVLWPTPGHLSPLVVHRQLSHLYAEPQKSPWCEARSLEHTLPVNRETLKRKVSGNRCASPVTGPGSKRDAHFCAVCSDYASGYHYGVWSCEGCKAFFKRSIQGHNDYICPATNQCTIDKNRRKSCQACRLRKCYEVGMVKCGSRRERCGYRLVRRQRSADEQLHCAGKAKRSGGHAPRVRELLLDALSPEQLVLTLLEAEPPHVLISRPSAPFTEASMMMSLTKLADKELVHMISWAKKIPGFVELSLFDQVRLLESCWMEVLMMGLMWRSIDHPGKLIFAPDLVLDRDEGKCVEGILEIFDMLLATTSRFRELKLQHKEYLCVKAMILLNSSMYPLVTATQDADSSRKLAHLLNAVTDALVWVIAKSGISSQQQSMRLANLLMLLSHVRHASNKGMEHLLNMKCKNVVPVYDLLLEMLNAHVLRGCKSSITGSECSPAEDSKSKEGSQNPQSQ

The assay has as its target Estrogen receptor beta (Homo sapiens) (UniProt Q92731). Briefly: qHTS assay to identify small molecule agonists of the estrogen receptor beta (ER-beta) signaling pathway (AID 1259377). As to conditions: ER-beta-UAS-bla HEK293T, beta-lactamase FRET ratio, 16 h; series mostly up to 92.4 µM. An excerpt:
U.S. Tox21 Program National Center for Advancing Translational Sciences [NCATS] NIH Chemical Genomics Center [NCGC] U.S. Environmental Protection Agency [EPA] National Institutes of Environmental Health Sciences [NIEHS] National Toxicology Program [NTP] U.S. Food and Drug Administration [FDA] Tox21 Assay Overview: Estrogen receptor (ER), a nuclear hormone receptor, plays an important role in development, metabolic homeostasis and reproduction. Two subtypes of ER, ER-alpha and ER-beta, have similar expression patterns with some uniqueness in both types. Endocrine disrupting chemicals (EDCs) and their interactions with steroid hormone receptors like ER causes disruption of normal endocrine function. To identify the compounds that activate ER signaling, an ER beta-UAS-bla GripTite cell line (Life technologies, Madison, WI, USA) containing a beta-lactamase reporter gene under the control of an Upstream Activator Sequence (UAS) was used to screen Tox21 10K compound library.
Tox21 Assay Protocol Summary: ER-beta-UAS-bla HEK293T cells were dispensed at 2,000 cells/5 uL of assay medium containing 2% charcoal stripped FBS per well into black wall/clear-bottom 1536-well plates using a Multidrop Combi (ThermoFisher Scientific, Waltham, MA) dispenser. After the assay plates were incubated at a 37C and 5% CO2 for 6 hr, 23 nL of compounds dissolved in DMSO, positive controls or DMSO only was transferred to the assay plate by a Pintool station (Kalypsys, San Diego, CA). The plates were incubated at 37C and 5% CO2 for 16 hr. Then 1 uL of LiveBLAzerTM B/G FRET substrate was added using a BioRAPTR FRD (Flying Reagent Dispenser, Aurora Discovery, San Diego, CA). After the plates were incubated at room temperature for 2 hours, fluorescence intensity was measured by an Envision plate reader (PerkinElmer, Shelton, CT).
In general terms: In qHTS, concentration-response curves come from the screen itself.
For `CC(=O)Oc1ccc2c(c1)CC[C@@H]1[C@@H]2CC[C@]2(C)[C@@H](O)CC[C@@H]12`, the Potency is 0.8 nM (active).
On to `Cc1occc1C(=O)Nc1ccc(C(=O)N2CCC(F)(F)/C(=C\C(=O)N3CCC(N4CCCCC4)CC3)c3ccccc32)cc1`, for which the Potency entry was “inactive”.
Still for that read-out and setting: with `C[Si](NC1CCCCC1)(NC1CCCCC1)NC1CCCCC1` the entry was “inactive”.
The same measure, in the same setting: under `CC(C)(CCl)c1ccccc1` stands “inactive”.
Still for that read-out and setting: with `C/C=C(\C)C(=O)OCCC(C)CCC=C(C)C` (stereo not given) the entry was “inactive”.
Take `NC(=O)N(O)[C@@H]1C=C[C@H](Oc2cccc(Oc3ccc(F)cc3)c2)C1`: the Potency entry is “inactive”.
Still for that read-out and setting: with `CN1CCCN=C1/C=C/c1cccs1` the entry was “inactive”; with `Cc1cc(C(=C2C=CC(=Nc3ccc(S(=O)(=O)O)cc3S(=O)(=O)O)C=C2)c2ccc(Nc3ccc(S(=O)(=O)O)cc3)cc2)ccc1N`, “inactive”.
With `CN(C(=O)C(Cl)Cl)c1ccc(OC(=O)c2ccco2)cc1`, the Potency result was “inactive”.
The same measure, in the same setting: under `O=C(N[C@@H](c1ccccc1)[C@@H]1CCCCN1)c1cccc(C(F)(F)F)c1Cl` stands “inactive”; under `CCCCCCCCCCCCCCC[C@H](O)[C@@H](N)CO`, “inactive”; under `CC(C)CCCCCOC(=O)CCCCC(=O)OCCCCCC(C)C`, “inactive”.
On the same count and under the same terms, with `COC(=O)Nc1nc2ccc(C(=O)c3cccs3)cc2[nH]1` the entry was “inactive”; with `C=CC(=C)CCCC(C)(C)OC(C)=O`, “inactive”.
Still for that read-out and setting: with `COC(OC)(C(=O)c1ccccc1)c1ccccc1` the entry was “inactive”.
Take `C=CC(C)(O)CCCC(C)CCCC(C)CCCC(C)C` (stereo not given): the Potency result was “inactive”.
The same measure, in the same setting: under `CCCOC(=O)c1ccc(C(=O)OCCC)nc1` stands “inactive”; under `N#C/C(=C1\SCC(c2ccccc2Cl)S1)n1ccnc1` (stereo not given), “inactive”; under `CCC(C)=O`, “inactive”.
Still for that read-out and setting: with `CCCCC/C(=C\c1ccccc1)CO` the entry was “inactive”; with `C1COCO1`, “inactive”.
Still for that read-out and setting: under `CCC(=O)Oc1ccc(/C(CC)=C(\CC)c2ccc(OC(=O)CC)cc2)cc1` stands 1.7 nM (active); under `CCCCCC=CCC=CCCCCCCCC(=O)OCC`, “inactive”.
For `CCN(CC)CCNC(=O)c1ccc(NC(C)=O)cc1`, the Potency entry is “inactive”.
On the same count and under the same terms, with `CSc1ccc(Oc2ccc(S(N)(=O)=O)cc2CN(C)C)cc1C` the entry was “inactive”.
Consider `CCCCCCCCCCCCCCCCBr`, for which the activation is 0.819% [at 19 µM].
As for `CC(C)=CC=O`, the Potency entry was “inactive”.
As for `CCC(C(=O)OCCN(CC)CC)c1ccccc1` (stereo not given), the Potency entry is “inactive”.
The same measure, in the same setting: under `Cc1cc(O)c2c(O)c3c(O)cccc3cc2c1` stands “inactive”; under `O=C(O)c1ccc(CO)o1`, “inactive”.
The same measure, in the same setting: with `Nc1nccs1` the entry was “inactive”.
As for `O=C1NCCN1`, the Potency result was “inactive”.
On the same count and under the same terms, with `O=Cc1c(Cl)cccc1Cl` the entry was “inactive”.
Turning to `CCOC(=O)[C@@H](C)Oc1ccc(Oc2nc3ccc(Cl)cc3o2)cc1`, the Potency result is “inactive”.
Still for that read-out and setting: under `O=C(/C=C/c1ccccc1)OCCCc1ccccc1` stands “inactive”; under `CNCCCC1c2ccccc2C=Cc2ccccc21`, “inactive”.
Regarding `CC#N`, the Potency entry is “inactive”.
Turning to `CCOC(=N)CC(=O)OCC`, the Potency entry was “inactive”.
As for `CCCCCCCCCCCC(=O)[O][Sn]([CH2]CCC)([CH2]CCC)[O]C(=O)CCCCCCCCCCC`, the Potency result is “inactive”.
As for `Cc1c(C(=O)NN2CCCCC2)nn(-c2ccc(Cl)cc2Cl)c1-c1ccc(Cl)cc1`, the Potency entry is “inactive”.
